Inconclusive results are not listed. Unmarked numbers belong to inactive results. The source made the active and inactive calls. The call rests on the fitted dose curve; in most records, active means well fitted inhibition curve with a large enough effect; inconclusive means small, poorly fitted or top-dose-only effect; inactive means flat fitted curve, though single readings scatter.
System: Zika virus NS2B-NS3 protease (unlinked complex)
Assay: Confirmatory screen GU AMC qHTS for Zika virus inhibitors (AID 1347153);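 on activity, negative = inhibition: percent inhibition with 0% = no inhibitor control and 100% = no enzyme control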
Settings: Recombinant NS2B-NS3 protease, AMC substrate fluorescence; series mostly up to 57.1 µM; activity, negative = inhibition: at the top concentration
Excerpt: Assay Submitters (PI): Avindra Nath, Ph.D., National Institute of Neurological Disorders and Stroke (NINDS), Bethesda, MD Radhakrishnan Padmanabhan, Ph.D., Georgetown University (GU), Washington D.C. Zika Virus causes congenital defects, including microcephaly and is associated with Guillain-Barre syndrome, eningoencephalitis and myelitis in infected adult. […] Using a target-based approach, we hope to establish a screening paradigm to uncover novel, cell-active NS2B-NS3 protease (Zika Virus) specific inhibitors from NCATS' collection of small molecules using qHTS. […] Active compounds in the primary screen are re-acquired and re-screened to confirm NS2B-NS3 protease inhibition. Early Translation Branch (ETB) National Center for Advancing Translational Sciences (NCATS), Rockville, MD National Institute of Health (NIH), Bethesda, Maryland
Materials: Padmanabhan lab provided the NS2B hydrophilic domain and NS3 protease domain in a noncovalent complex used for the unlinked assay. Control compound aprotinin is obtained from Thermo Scientific (#78432; Waltham, Massachusetts). NS2B-NS3 AMC substrate (Bz-Nle-Lys-Arg-Arg-AMC; Nle-KRR-AMC) purchased from Bachem (#I-1995; Torrance, CA). Ac-VKTGKR-AMC purchased from Genscript or Bachem, Ac-FAAGKR-AMC purchased from Genscript, Ac-GLVKRR-AMC purchased from Genscript, Ac-LKKR-AMC purchased from Genscript. GU AMC unlinked NS2B-NS3 protease qHTS protocol: Briefly, 3 microL of Zika virus unlinked NS2B-NS3 protease (25 nM for linked final concentration), in assay buffer (10 mM Tris-HCl pH 8.0 with 0.01% Tween 20) was dispensed into a 1,536-well solid-bottom black plate (Greiner Bio One, Monroe, NC). Twenty-three nL of compounds (final concentration range 7.28 nM to 114 microM) or control Aprotinin (final concentration range 3.47 nM to 114 microM) were transferred via Wako Pin-tool (Wako Automation, Richmond, VA). Samples were incubated (room temperature, protected from light) for 15 minutes followed by a 1 microL AMC substrate addition of (final concentration of 10 microM; Km = 18.3 µM). Plates were then read immediately on a ViewLux High-throughput CCD imager (PerkinElmer, Waltham, MA) equipped with standard UV fluorescence optics (340(30) nm excitation, 450(20) nm emission) then incubated (room temperature, protected from light) for 15 minutes (~20% conversion). The change in fluorescence intensity over the 15-minute reaction period was normalized against no-inhibitor and no-enzyme controls and the resulting percent inhibition data were fitted to a 4-parameter Hill equation. Aprotinin was used as the intraplate control.
Further: nearly all actives have a fitted effect of over 70% in size.
Potency means the concentration at half of the fitted maximal effect.

| Structure (SMILES) | Potency | activity, negative = inhibition |
| --- | --- | --- |
| Cc1ccc(-n2[nH]c(C)c(N=Nc3cccc(-c4cccc(C(=O)O)c4)c3O)c2=O)cc1C | 15.2 µM (active) | – |
| CNC(=O)c1cccc(-c2ccc3c(N4CCOC[C@H]4C)nc(N4CCOC[C@H]4C)nc3n2)c1 | – | 9.43% |
| C[C@@H](NCc1cc2ccccc2[nH]1)c1cccc2ccccc12 | – | 0.642% |
| CCCCCCCCc1ccc(CCC(N)(CO)CO)cc1 | – | 1.89% |
| CC(C)c1cc(C(C)C)c(CC(=O)NS(=O)(=O)Oc2c(C(C)C)cccc2C(C)C)c(C(C)C)c1 | 11.1 µM (active) | – |
| COc1ccc(S(=O)(=O)Nc2cc(-c3c(O)ccc4ccccc34)c(O)c3ccccc23)cc1 | 24.1 µM (active) | – |

System: Zika virus NS2B-NS3 protease
Assay: Primary screen GU AMC qHTS for Zika virus inhibitors (AID 1347154);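 on activity change, negative = inhibition: 0% = no-inhibitor control and -100% = no-enzyme control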
Settings: Zika NS2B-NS3 unlinked protease, AMC fluorogenic substrate; series mostly up to 54.1 µM; activity change, negative = inhibition: at the top concentration
Outline: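 Fluorogenic AMC-substrate cleavage by noncovalent NS2B-NS3 protease complex (25 nM, pH 8.0 Tris buffer with Tween 20) followed for 15 minutes at room temperature (~20% conversion). Percent inhibition from ex340/em450 signal change, fitted by 4-parameter Hill equation.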

| Structure (SMILES) | activity change, negative = inhibition | Potency |
| --- | --- | --- |
| CC(C)N(CC[C@H](c1ccccc1)c1cc(CO)ccc1O)C(C)C | 14.9% | – |
| O=C(O)C[C@H](O)C[C@H](O)C=Cc1c(C2CC2)nc2ccccc2c1-c1ccc(F)cc1 | 21.5% | – |
| CC(C)N1[N]C(=C2C=c3cc(O)ccc3=N2)c2c(N)ncnc21 | 0.671% | – |
| Cc1ccc(-n2[nH]c(C)c(N=Nc3cccc(-c4cccc(C(=O)O)c4)c3O)c2=O)cc1C | – | 19.2 µM (active) |
| CNC(=O)c1cccc(-c2ccc3c(N4CCOC[C@H]4C)nc(N4CCOC[C@H]4C)nc3n2)c1 | – | 24.1 µM (active) |
| C=C1C[C@@]2(O)O[C@@]3(C[C@H]2C(C)C)[C@H](C)CC[C@H]13 | -1.39% | – |
| Cc1noc(-c2ccc(CSCCC(=O)O)cc2)c1NC(=O)OC(C)c1ccccc1Cl (stereo not drawn) | -4.24% | – |
| O=C(NC1CC1)c1cccc(-c2ccc3c(NC(=O)C4CC4)n[nH]c3c2)c1 | 11.5% | – |
| Nc1ccn(C[C@@H](CO)OCP(=O)(O)O)c(=O)n1 | 8.48% [at 25.8 µM] | – |
| C#C[C@]1(O)CC[C@@H]2[C@@H]3CCc4cc(O)ccc4[C@H]3CC[C@@]21C | -2.57% | – |
| COc1ccc(Nc2cc(-c3cnc(N)nc3)nc(N3CCOCC3)n2)cn1 | -4.83% | – |
| C[C@]12C=CC(=O)N[C@@H]1CC[C@H]1[C@H]3CC[C@@H](C(=O)Nc4cc(C(F)(F)F)ccc4C(F)(F)F)[C@@]3(C)CC[C@@H]12 | -4.03% | – |
| CN1[C@H]2CC(OC(=O)[C@@H](CO)c3ccccc3)C[C@H]1[C@H]1O[C@H]12 (stereo partly drawn) | 15% [at 25.8 µM] | – |
| C[C@H](CCC(=O)O)[C@H]1CCC2C3C[C@H](O)[C@@H]4C[C@H](O)CC[C@]4(C)C3CC[C@@]21C (stereo partly drawn) | 5.16% | – |
| COc1ccc2c(c1OC)C(=O)OC2[C@H]1c2c(cc3c(c2OC)OCO3)CCN1C (stereo partly drawn) | 8.27% | – |
| Cc1cc(Nc2ncc3c(n2)N(C)C(=O)N(c2cc(NC(=O)c4cccc(C(F)(F)F)c4)ccc2C)C3)n(C)n1 | 18% | – |
| OCC(O)C(O)C(O)CO (stereo not drawn) | 12.7% | – |
| Cc1cc(C(=O)NOCCO)c(Nc2ccc(I)cc2F)n(C)c1=O | -0.225% | – |
| CC1(C)O[C@@H]2C[C@H]3[C@@H]4CCC5=CC(=O)C=C[C@]5(C)[C@@H]4[C@@H](O)C[C@]3(C)[C@]2(C(=O)CO)O1 | -2.14% | – |

| Structure (SMILES) | activity change, negative = inhibition | Potency |
| --- | --- | --- |
| CC(=O)ON=C1C(c2c(O)[nH]c3cc(Br)ccc23)=Nc2ccccc21 | 3.17% | – |
| C#Cc1cccc(Nc2ncnc3cc(OCCOC)c(OCCO)cc23)c1 | 1.33% | – |
| CCCCCCCCc1ccc(CCC(N)(CO)CO)cc1 | 15.2% | – |
| OCc1ccccc1O[C@@H]1O[C@H](CO)[C@H](O)[C@H](O)[C@H]1O | 6.85% | – |
| C=C(C)[C@@H]1CC[C@]2(C(=O)O)CC[C@]3(C)[C@H](CC[C@@H]4[C@@]5(C)CC[C@H](O)C(C)(C)[C@@H]5CC[C@]43C)[C@@H]12 | 2.34% | – |
| Cn1cc(C2=C(c3c4n(c5ccccc35)CCC(CN)C4)C(=O)NC2=O)c2ccccc21 (stereo not drawn) | 6.99% | – |
| Cc1ccc2nc(NCCN)c3ncc(C)n3c2c1 | 16.7% | – |
| COc1ccnc2[nH]cc(C(=O)C(=O)N3CCN(C(=O)c4ccccc4)C[C@@H]3C)c12 | 4.44% | – |
| CC(=O)O[C@H]1C[C@@H]2CC[C@H]3[C@H]4C[C@H]([N+]5(C)CCCCC5)[C@@H](OC(C)=O)[C@@]4(C)CC[C@@H]3[C@@]2(C)C[C@H]1N1CCCCC1 | -10% | – |
| CN(N=O)C(=O)N[C@H]1C(O)OC(CO)[C@@H](O)[C@H]1O (stereo partly drawn) | 8.04% | – |
| CC(=O)O[C@@]12CO[C@H]1C[C@H](O)[C@@]1(C)C(=O)[C@H](O)C3=C(C)[C@@H](OC(=O)C(O)[C@@H](NC(=O)OC(C)(C)C)c4ccccc4)C[C@@](O)([C@@H](OC(=O)c4ccccc4)[C@@H]21)C3(C)C (stereo partly drawn) | 6.61% | – |
| CC(N[C@H]1CCCC[C@H]1NC(=O)c1ccc(Cl)cc1)c1cccc2ccccc12 (stereo partly drawn) | -1.14% | – |
| O=S(=O)(O)CCSSCCS(=O)(=O)O | 3.29% | – |
| Nc1nc(=O)n([C@H]2C[C@H](O)[C@@H](CO)O2)cc1F | 3.75% | – |
| Cc1ccc(O)c(C(CCN(C(C)C)C(C)C)c2ccccc2)c1 (stereo not drawn) | 6.1% | – |
| c1cc(CN2CCCNCCNCCCNCC2)ccc1CN1CCCNCCNCCCNCC1 | 3.64% | – |
| C[C@H]1O[C@H](O[C@H]2[C@H](O)[C@@H](O)[C@@H](O[C@H]3[C@H](O)[C@@H](O)C(O)O[C@H]3CO)O[C@H]2CO)[C@H](O)[C@@H](O)[C@H]1N[C@H]1C=C(CO)[C@@H](O)[C@H](O)[C@@H]1O (stereo partly drawn) | 0.311% | – |
| COc1ccc(S(=O)(=O)Nc2cc(-c3c(O)ccc4ccccc34)c(O)c3ccccc23)cc1 | – | 24.1 µM (active) |
